eIF4E 4G PPI: inhibitors of eIF4E and eIF4G interaction in translation initiation; TR-FRET eIF4E-eIF4GI(517-606) binding, 2 h; inhibition, % at 21.7 µM; 220,000 compounds, 0.37% hits; AID 782;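 active = inhibition above about 30%, limit read from the data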
PABP polyA inh: PABP-poly(A) binding inhibition. P11940. PABP-poly(A) RNA binding, fluorescence polarization. calls only at 35 µM. 290,000 compounds, 1% hits;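 also: calls also rest on retests at 20 µM and on dose response follow-up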
PERK inh: inhibitors of human PERK kinase; Q9NZJ5; 220,000 compounds, 0.17% hits; inhibition, % at 5.6 µM; CHO PERK-DD fusion, SEAP luminescence translation reporter;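 active = inhibition above the mean inhibition of all tested compounds plus 3 SD, set separately per screening campaign, cut at about 2.9% in these data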;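 also: PERK kinase domain activated by AP20187 dimerizer at 100 nM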
PABP1 MLLE inh: inhibitors of microRNA-mediated deadenylation, human PABP1 MLLE binding. P11940. GST-MLLE / FITC-PAM2 fluorescence polarization. inhibition, % at 20 µM. 360,000 compounds, 0.36% hits; in the data active = inhibition above about 35%, passing the limit was not always enough
eIF4H FP inh: inhibitors of RNA binding by human eIF4H. Q15056. eIF4H fluorescence polarization binding assay. inhibition, % at 35 µM. 290,000 compounds, 0.94% hits. AID 2012;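 also: calls also rest on retests at 20 µM and on dose response follow-up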
Each line names hits and unclear results; the compound was inactive in the other large screens; [ ] = dose if it differs, or a comment. In the library only some 1.6% were active in any assay of this set; here they are far more common. Unless noted, no rule for the calls is given here.

Cc1nn(CCC#N)c2c1P(=S)(N1CCCC1)OC(c1ccc(F)cc1)=N2 (configuration not stated)	eIF4E 4G PPI 32.5
CCCCC(=O)N/N=C/c1c(O)n(CC)c(=S)[nH]c1=O	eIF4H FP inh 55.5
CCOC(=O)C1(c2ccccc2)CCN(CCC(=O)Nc2cccc(Br)c2)CC1	none (no result: eIF4E 4G PPI, PABP polyA inh, PERK inh, eIF4H FP inh)
COc1ccc(OC)c(N2C(=O)/C(=C/c3ccco3)C(=O)NC2=S)c1	PABP polyA inh active, eIF4H FP inh 62.7 (no result: eIF4E 4G PPI, PERK inh, PABP1 MLLE inh)
CN(C)c1ccc(/C=C2\C(=O)NC(=O)N(Cc3ccc(F)cc3)C2=O)cc1	PABP polyA inh active, eIF4H FP inh inconclusive
CC(C)=CCc1c(O)cc2c(c1O)C(=O)CC(c1ccc(O)cc1)O2 (configuration not stated)	none (no result: PERK inh)
C[C@H]1CC[C@H]2NCCN[C@H]2C1	PERK inh 3.1
O=c1c2ccccc2nc(-c2ccccc2)n1-c1ccccc1	none
COC(=O)C1=C(c2ccc(F)cc2F)C[C@@H]2CC[C@H]1N2C	none (no result: eIF4E 4G PPI, PABP polyA inh, PERK inh, eIF4H FP inh)
CCN(CC)S(=O)(=O)N1CCC(C(=O)N2CCC3(CC2)OCCO3)CC1	none
Nc1ccc2c(c1)oc1ccccc12	PERK inh 3.6
Cc1cc(/C=C2\C(=O)NC(=O)N(c3ccc(F)cc3)C2=O)c(C)n1-c1ccc(C(=O)O)cc1	PABP polyA inh active
CC1=CC(=O)OC2CC3OC4C[C@@H](C)C5OC6CC7O[C@]8(C)C/C=C\C9OC%10CC%11OC(CC(C)C%12OCCO%12)CC(O)[C@]%11(C)OC%10CC9OC8C[C@]7(C)O[C@]6(C)CCC5OC4C[C@]3(C)OC12 (some centres not stated)	none (no result: eIF4E 4G PPI, PABP polyA inh, PERK inh, eIF4H FP inh)
O=C1NC(=O)C2(CCCc3ccc(N(CCCl)CCCl)cc32)N1 (configuration not stated)	none (no result: eIF4E 4G PPI, PABP polyA inh, PERK inh, eIF4H FP inh)
CC(C)c1ccc(N2C(=O)NC(=O)/C(=C/c3cnc(-c4ccccc4)nc3)C2=O)cc1	PABP polyA inh active
COC(=O)C1=C(c2ccc(OC(F)(F)F)cc2)C[C@@H]2CC[C@H]1N2C(=O)N1CCC(O)CC1	none (no result: eIF4E 4G PPI, PABP polyA inh, PERK inh, eIF4H FP inh)
COc1ccc2c(c1)C13CCN4CC5=CCOC6CC(=O)N2C1C6C5CC43 (configuration not stated)	none (no result: eIF4E 4G PPI, PABP polyA inh, PERK inh, eIF4H FP inh)
COc1ccc(C(=O)C2CCCN(Cc3ccc(C)s3)C2)c(OC)c1 (configuration not stated)	none
O=C1NC(=S)N(c2ccc(F)cc2)C(=O)/C1=C\c1ccoc1	eIF4E 4G PPI 33.9, eIF4H FP inh inconclusive
CCN1C(=O)/C(=C\c2ccc([N+](=O)[O-])s2)C(=O)NC1=S	PABP polyA inh active, eIF4H FP inh 52.0 (no result: PABP1 MLLE inh)
Cc1cccc(N2C(=O)NC(=O)/C(=C/c3ccc([N+](=O)[O-])o3)C2=O)c1	PABP polyA inh active, eIF4H FP inh 79.6 (no result: PABP1 MLLE inh)
C[C@]12CCC3C(CC[C@H]4C[C@@H](O)CC[C@]34C)C1C[C@@H](Br)[C@H]2O (some centres not stated)	none (no result: eIF4E 4G PPI, PABP polyA inh, PERK inh, eIF4H FP inh)
C=CCOC(=O)C1C(C(=O)O)C2(Cl)C(Cl)=C(Cl)C1(Cl)C2(Cl)Cl (configuration not stated)	none (no result: eIF4E 4G PPI, PABP polyA inh, PERK inh, eIF4H FP inh)
CN(C)CCCN=Cc1c(O)n(CCc2ccccc2)c(=O)[nH]c1=O	eIF4H FP inh 95.5
CCOc1ccccc1-n1c(O)c(C=NCCCn2ccnc2)c(=O)[nH]c1=O	none
C[C@]12CC[C@H]3[C@@H](CCC4=CC(=O)CC[C@@H]43)[C@@H]1CC[C@@H]2O	none (no result: eIF4E 4G PPI, PABP polyA inh, PERK inh, eIF4H FP inh)
O=C1NC(=S)N(c2ccc(Cl)cc2)C(=O)/C1=C/N1CCN(C(=O)c2ccco2)CC1	PABP polyA inh active
COc1cc(/C=C2\C(=O)NC(=O)N(c3ccccc3)C2=O)cc(OC)c1O	none
CN(C)CCCN=Cc1c(O)n(CCc2ccc(F)cc2)c(=O)[nH]c1=O	none
Cc1ccc(/C=C2\C(=O)NC(=O)N(CCc3ccc(F)cc3)C2=O)o1	PABP polyA inh active, eIF4H FP inh inconclusive
Cc1cccc(N2C(=O)NC(=O)/C(=C\C=C\c3ccco3)C2=O)c1	PABP polyA inh inconclusive, eIF4H FP inh inconclusive
CCOC(=O)[C@]1(C#N)[C@@H]2C=CC(C(C)=O)=CN2[C@@H](C(N)=O)[C@@H]1c1ccsc1	PABP polyA inh active, eIF4H FP inh 56.7
C[C@]12CC[C@@H]3c4ccc(O)c(O)c4CC[C@H]3[C@@H]1CC[C@@H]2O	eIF4E 4G PPI 42.1
Cc1ccc(/C=C2\C(=O)NC(=S)N(c3cccc(F)c3)C2=O)o1	PABP polyA inh active (no result: eIF4E 4G PPI, PERK inh)
COc1cc(/C=C2\C(=O)NC(=O)N(c3ccccc3)C2=O)c([N+](=O)[O-])cc1OC	PERK inh 3.0, PABP1 MLLE inh 49.4
CN1CCN2c3ccc(N)cc3CC3(C(=O)NC(=O)NC3=O)C2C1 (configuration not stated)	eIF4E 4G PPI 93.5, PABP polyA inh inconclusive
COC(=O)C1=C(c2c(C)noc2C)C[C@@H]2CC[C@H]1N2C(=O)NCC1CC1	none (no result: eIF4E 4G PPI, PABP polyA inh, PERK inh, eIF4H FP inh)
NC(=O)c1ccc(N=Cc2c(O)n(Cc3ccco3)c(=O)[nH]c2=O)cc1	PABP polyA inh active
COc1ccc(C(=O)C2CCCN(Cc3cccc(C)n3)C2)c(OC)c1 (configuration not stated)	PABP polyA inh active, eIF4H FP inh 91.5
O=C1NC(=O)C(C2CCOC2=O)N1 (configuration not stated)	none (no result: eIF4E 4G PPI, PABP polyA inh, PERK inh, eIF4H FP inh)
BrCC(Br)(Br)Br	none (no result: eIF4E 4G PPI, PABP polyA inh, PERK inh, eIF4H FP inh)
CN1C(=O)N(C)C(=O)C2(Cc3cc(N)ccc3N3CCN(c4ccccc4F)CC32)C1=O (configuration not stated)	none (no result: PABP1 MLLE inh)
COc1ccc(OC)c(N2C(=O)NC(=O)/C(=C/c3ccc([N+](=O)[O-])s3)C2=O)c1	none
O=C1NC(=S)N(c2ccc(F)cc2)C(=O)/C1=C/c1ccco1	none (no result: eIF4E 4G PPI, PERK inh, PABP1 MLLE inh)
COc1cc2c(cc1OC)C13CCN4CC5=CCOC6CC(=O)N2C1C6C5C3C4 (configuration not stated) (tested in a mixture with another compound)	none (no result: eIF4E 4G PPI, PABP polyA inh, PERK inh, eIF4H FP inh)
Cc1ccccc1-n1c(C)cc(/C=C2/C(=O)NC(=O)N(Cc3ccco3)C2=O)c1C	PABP polyA inh active, eIF4H FP inh inconclusive
O=c1c2ccccc2[se]n1-c1ccccc1	eIF4E 4G PPI 77.2, PABP1 MLLE inh 37.3
O=c1[nH]c(=S)n(Cc2ccco2)c(O)c1C=NCc1cccs1	PABP polyA inh active, eIF4H FP inh 52.7
COc1ccc(N2C(=O)/C(=C/c3ccc(C)o3)C(=O)NC2=S)cc1	none (no result: eIF4E 4G PPI, PERK inh)
COc1ccc(CC2C(=O)NC(=O)N(c3ccccc3)C2=O)c(OC)c1 (configuration not stated)	eIF4E 4G PPI 68.8[fluorescence artefact?]
CC1Oc2cc3c(-c4c(O)cc(O)c5c(O)c6c(cc45)OC(C)C(C)C6=O)c(O)cc(O)c3c(O)c2C(=O)C1C (configuration not stated)	eIF4E 4G PPI 55.8, PABP polyA inh active, eIF4H FP inh 90.2
COc1ccc(N2C(=O)/C(=C/c3cc(C)n(-c4ccc(C)cn4)c3C)C(=O)NC2=S)c(OC)c1	PABP polyA inh active
N=Cc1c(O)n(-c2ccc(C34CC5CC(CC(C5)C3)C4)cc2)c(=O)[nH]c1=O	none
CCC(C)NC(=O)CN1C(=O)CN=C(c2ccccc2)c2ccccc21 (configuration not stated)	PERK inh 3.1

Compound activity deposited in PubChem BioAssay by several laboratories.
